Inconclusive results are not listed. Entries that show only a call come without a potency. Activity calls are given as the source filed them. Calls come from the whole dose curve.
Molecular target: Estrogen receptor (Homo sapiens) (UniProt P03372)
Test: qHTS assay to identify small molecule agonists of the estrogen receptor alpha (ER-alpha) signaling pathway (AID 743075);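 note: HEK293 GripTite cells with ER-alpha and UAS-driven beta-lactamase reporter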
Conditions: HEK293 ER-alpha-UAS-bla, beta-lactamase FRET ratio, 18 h; series mostly up to 70.1 µM

Sequence of Estrogen receptor (Homo sapiens) (P03372 whole entry, looked up): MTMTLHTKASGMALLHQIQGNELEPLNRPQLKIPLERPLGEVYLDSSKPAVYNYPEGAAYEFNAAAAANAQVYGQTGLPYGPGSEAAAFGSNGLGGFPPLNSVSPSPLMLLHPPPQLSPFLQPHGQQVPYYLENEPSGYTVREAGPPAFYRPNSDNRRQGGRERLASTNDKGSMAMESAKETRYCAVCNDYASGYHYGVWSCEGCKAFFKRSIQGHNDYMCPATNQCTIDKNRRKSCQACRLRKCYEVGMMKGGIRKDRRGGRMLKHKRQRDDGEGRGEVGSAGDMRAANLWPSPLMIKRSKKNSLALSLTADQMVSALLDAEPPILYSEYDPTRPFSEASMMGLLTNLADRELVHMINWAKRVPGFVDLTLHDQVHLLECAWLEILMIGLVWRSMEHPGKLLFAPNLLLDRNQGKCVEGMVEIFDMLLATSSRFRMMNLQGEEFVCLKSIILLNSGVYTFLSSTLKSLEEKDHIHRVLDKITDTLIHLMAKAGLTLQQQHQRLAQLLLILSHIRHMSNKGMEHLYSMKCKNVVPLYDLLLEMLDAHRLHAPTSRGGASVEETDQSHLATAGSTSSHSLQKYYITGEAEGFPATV

Compound	Potency
C=C1c2c(Cl)ccc(O)c2C(O)=C2C(=O)[C@]3(O)C(O)=C(C(N)=O)C(=O)[C@@H](N(C)C)[C@@H]3[C@@H](O)[C@H]12	inactive
O=P(O)(O)C(O)(Cc1cnc2ccccn12)P(=O)(O)O	inactive
CCCCCCCCCCCCCCCCCC(=O)OCCO	inactive
COc1cc(S(C)=O)ccc1-c1nc2ncccc2[nH]1 (stereo not given)	inactive
c1ccc2c(CCC3CCNCC3)c[nH]c2c1	inactive
Cc1cc(Nc2ccccc2C(=O)O)ccc1Cl	inactive
NCCCC[C@H](NC(=O)[C@@H]1CCCN1C(=O)[C@@H]1CSSC[C@H](N)C(=O)N[C@@H](Cc2ccccc2)C(=O)N[C@@H](Cc2ccccc2)C(=O)N[C@@H](CCC(N)=O)C(=O)N[C@@H](CC(N)=O)C(=O)N1)C(=O)NCC(N)=O	inactive
O=c1[nH]cnc2[nH]cc(CN3CCCCC3)c12	inactive
O=C(O)c1ccc(OCCn2ccnc2)cc1	inactive
CNC[C@@H]1CC[C@@H](N)[C@@H](O[C@H]2[C@H](O)[C@@H](O[C@H]3OC[C@](C)(O)[C@H](NC)[C@H]3O)[C@H](N)C[C@@H]2N)O1	inactive
CN=C(NC)NCc1ccccc1	inactive
C[N+](C)(CCCCCC[N+](C)(C)C1c2ccccc2-c2ccccc21)C1c2ccccc2-c2ccccc21	inactive
Nc1ncnc(Nc2ccc(Cl)cc2)n1	inactive
O=P(O)(O)OC(Cn1cncn1)(Cn1cncn1)c1ccc(F)cc1F	inactive
C[C@]12C=CC(=O)C=C1CC[C@@H]1[C@@H]2[C@@H](O)C[C@@]2(C)[C@H]1CC[C@]2(O)C(=O)COC(=O)CCC(=O)O	inactive
CCCC(=O)N1CCCN(c2nc(N)c3cc(OC)c(OC)cc3n2)CC1	inactive
OCC(O)COc1ccc(Cl)cc1 (stereo not given)	inactive
CC(=O)OC[C@H]1O[C@@H](O[C@H]2[C@H](O)[C@@H](OC(=O)c3ccccc3C(=O)O)[C@H](O)O[C@@H]2COC(C)=O)[C@H](O)[C@@H](OC(=O)c2ccccc2C(=O)O)[C@@H]1O	inactive
C#CCC(Cc1cnc2nc(N)nc(N)c2n1)c1ccc(C(=O)N[C@@H](CCC(=O)O)C(=O)O)cc1 (stereo not given in full)	inactive
CCN(CC)c1ccc(N=Nc2ccc(S(=O)(=O)N(C)C)cc2)c(S(=O)(=O)NCC[n+]2ccccc2)c1	inactive
O=C[C@H](O)[C@@H](O)[C@H](O[C@H]1O[C@H](CO)[C@@H](O[C@H]2O[C@H](CO)[C@@H](O)[C@H](O)[C@H]2O)[C@H](O)[C@H]1O)[C@H](O)CO	inactive
CC(=O)N[C@@H](CC(=O)N[C@@H](CCC(=O)O)C(=O)O)C(=O)O	inactive
CC1(C)S[C@@H]2[C@H](NC(=O)C(C(=O)Oc3ccc4c(c3)CCC4)c3ccccc3)C(=O)N2[C@H]1C(=O)O (stereo not given in full)	inactive
CC(=O)OCC(=O)[C@@]1(O)[C@H](C)C[C@H]2[C@@H]3C[C@H](F)C4=CC(=O)C=C[C@]4(C)[C@H]3[C@@H](O)C[C@@]21C	inactive
C[C@H]1C[C@H]2[C@@H]3CCC4=CC(=O)C=C[C@]4(C)[C@@]3(F)[C@@H](O)C[C@]2(C)[C@@]1(O)C(=O)CCl	inactive
Cc1c(O)cc2c(c1C)O[C@](C)(CCC[C@H](C)CCC[C@H](C)CCCC(C)C)CC2	inactive
CCCCCCCCCCCCCCCC(=O)OC[C@@H](COP(=O)([O-])OCC[N+](C)(C)C)OC(=O)CCCCCCCCCCCCCCC	inactive
CCCCCCCCCCCCCCCCCCOP(=O)([O-])OC1CC[N+](C)(C)CC1	inactive
C=C1CC2C3CCC4=CC(=O)C=C[C@]4(C)[C@@]3(F)[C@@H](O)C[C@]2(C)[C@@]1(O)C(=O)COC(C)=O (stereo not given in full)	inactive
CO[C@H]1[C@@H](O)[C@H](N)[C@@H](O[C@H]2O[C@H]([C@H](C)N)CC[C@H]2N)[C@H](O)[C@@H]1N(C)C(=O)CN	inactive
